From PubChem BioAssay (NCI) come the findings set out here.

Where “and” joins values, the source holds several entries; their conditions need not be identical. Equal entries are not always repeated. Compounds without any hit were thinned out: in the full panel of roughly 79,000, 15% have a hit. Unmarked numbers belong to inactive results. Calls of active or inactive are those of the source. Cut-off read from the data, not from the text of the source: active = growth inhibition above about 70%; inactive = the rest.

Assay [1] in a line: NCI Yeast Anticancer Drug Screen. Data for the rad50 strain (AID 155).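 Note: 0% = growth of vehicle-only cultures of the same strain.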 The note with it: S. cerevisiae rad50 strain growth inhibition; at 50.0 µM; active compounds read high. An outline of the steps:
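Vehicle-treated cultures provide the reference for the growth inhibition reported for compound-exposed, repair-deficient yeast.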

Assay [2] in a line: NCI Yeast Anticancer Drug Screen. Data for the mec2-1 strain (AID 157). The note with it: S. cerevisiae mec2-1 strain, at 50.0 µM, active compounds read high. An outline of the steps:
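Using mec2-1 yeast: add compound, measure growth, express inhibition versus vehicle-treated cultures.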

Assay [3] in a line: NCI Yeast Anticancer Drug Screen. Data for the sgs1 mgt1 strain (AID 161).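 Note: 0% = growth of cultures given vehicle only.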 The note with it: S. cerevisiae sgs1 mgt1 strain, at 50.0 µM, active compounds read high. An outline of the steps: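 Yeast cells carrying a defined DNA-repair defect were exposed to test compounds. Growth inhibition was measured relative to vehicle-treated controls.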
Assay [4] in a line: NCI Yeast Anticancer Drug Screen. Data for the cln2 rad14 strain (AID 165).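 Note: 0% = growth equal to vehicle treated cultures.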 The note with it: S. cerevisiae cln2 rad14 strain, at 50.0 µM, active compounds read high. An outline of the steps: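 Yeast strain cln2 rad14, bearing defects in cell cycle control and DNA repair, serves as the test system; values reflect growth inhibition compared with vehicle.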
A short description of assay [5]: NCI Yeast Anticancer Drug Screen. Data for the bub3 strain (AID 167). The note with it: S. cerevisiae bub3 mutant strain, at 50.0 µM, active compounds read high. An outline of the steps:
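Mutant yeast screening strain plus compound; vehicle-treated cultures serve as the 0% inhibition reference.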

A short description of assay [6]: NCI Yeast Anticancer Drug Screen. Data for the mlh1 rad18 strain (AID 175). The note with it: S. cerevisiae mlh1 rad18 strain growth inhibition; at 50.0 µM; active compounds read high. An outline of the steps: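 Steps: expose repair-defective yeast to compound; measure growth; express inhibition against vehicle-treated controls.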

As for `C[CH2][Sn](/[CH]=C/C=C/OC)([CH2]C)[CH2]C`, the growth inhibition in assay [1] is 36.5%; in assay [2] it was 47%; in assay [3], 66.2%; in assay [4] it was 16.8%; in assay [5], 83.4% (active); in assay [6] it was 89.7% (active).
For `N#CC(C#N)=Cc1cccc(C=C(C#N)C#N)c1`, the growth inhibition in assay [1] was -0.55%; in assay [2] it was -3.65%; in assay [3] it was 12.9%; in assay [4] it was 8.3%; in assay [5], 0.65%; in assay [6], -24.6%.
Take `Cc1nccc2c1[nH]c1ccc(Br)cc12`: the growth inhibition in assay [1] was 13.7%; in assay [2], 11.6%; in assay [3] it was -7.55%; in assay [4], -2%; in assay [5] it was 9.55%; in assay [6] it was 1.25%.
As to `O=C1NC(=S)NC(=O)C1=Cc1ccc(-c2ccccc2)cc1`, the growth inhibition in assay [1] was 33.1%; in assay [2], -12%; in assay [3] it was 16.7%; in assay [4] it was 15.6%; in assay [5] it was 13.3%; in assay [6], 15.3%.
Take `CC(Cl)CC(=O)OCC1CCCN2CCCCC12` (stereo not drawn): the growth inhibition in assay [1] is 55.1%; in assay [2] it was 33.3%; in assay [3], 23.6%; in assay [4], 41.8%; in assay [5], 45.4%; in assay [6], 39.5%.
Regarding `COc1ccc(CC(N)C(=O)O)cc1N(CCCl)CCCl` (stereo not drawn), the growth inhibition in assay [1] is -0.2% and -0.5%; in assay [2], -0.55% and -7.45%; in assay [3], -11.2% and -6.65%; in assay [4], -6.55% and -9.85%; in assay [5], 2.25% and 7.75%; in assay [6], -9.25% and -7.2%.
Turning to `C[CH2][Pb]([CH2]C)([CH2]C)[O]C(=O)c1ccccc1`, the growth inhibition in assay [1] is -0.3%; in assay [2], 1.6%; in assay [3], 10.2%; in assay [4], -3.35%; in assay [5] it was 1.35%; in assay [6], 5.35%.
Turning to `C/C(=N\NC(N)=O)C(CN(C)C)C(c1ccccc1)c1c(O)c2ccccc2oc1=O` (stereo not drawn), the growth inhibition in assay [1] was 15.8%; in assay [2], 21.1%; in assay [3] it was 15.6%; in assay [4], 5%; in assay [5], 9.7%; in assay [6], 8%.
For `CCN(CC)C(=O)N1CN(c2ccccc2)C2(CCN(CCCC3(c4ccc(F)cc4)OCCO3)CC2)C1=O`, the growth inhibition in assay [1] is 24.7%; in assay [2] it was 24.1%; in assay [3], 48%; in assay [4], 19.7%; in assay [5], 23.8%; in assay [6], 49.9%.
`Oc1ccc(Cc2ccc(O)cc2)cc1`: the growth inhibition was -0.2% in assay [1]; -3.4% in assay [2]; -0.3% in assay [3]; -16.3% in assay [4]; -3.1% in assay [5]; 5.85% in assay [6].
For `COP(=O)(OC)C(=O)c1ccccc1`, the growth inhibition in assay [1] is -11.6%; in assay [2], -17.2%; in assay [3], -7.8%; in assay [4] it was -31.9%; in assay [5], -23.8%; in assay [6], -16.1%.
For `O.O.[NH-]C1CCCCC1[NH-].[Pt+2]` (stereo not drawn), the growth inhibition is 19.6% in assay [1]; 33.6% in assay [2]; 6.25% in assay [3]; -5.95% in assay [4]; 3.05% in assay [5]; 44.2% in assay [6].
For `O=c1oc2cc(O)ccc2c(O)c1C(c1cccnc1)c1c(O)c2ccc(O)cc2oc1=O`, the growth inhibition was 0.75% in assay [1]; 1.25% in assay [2]; 11.7% in assay [3]; -0.05% in assay [4]; -0.5% in assay [5]; -80.5% in assay [6].
Take `COc1ccc(C(=O)C(CC2C(=O)NC(=O)NC2=O)c2ccc(OC)cc2)cc1` (stereo not drawn): the growth inhibition in assay [1] is -7.65%; in assay [2], -8.65%; in assay [3], -22.9%; in assay [4] it was -17.1%; in assay [5], -19.1%; in assay [6] it was -19.1%.
For the compound `COc1ccc(NC(=O)C(=O)C(CC2C(=O)NC(=S)NC2=O)C(=O)c2ccc3ccccc3c2)c([N+](=O)[O-])c1` (stereo not drawn), the growth inhibition was -10.7% in assay [1]; 1.35% in assay [2]; 13.1% in assay [3]; -30.1% in assay [4]; 31.2% in assay [5]; 3.5% in assay [6].
As to `CNN`, the growth inhibition in assay [1] is 19.6%; in assay [2], -4.8%; in assay [3] it was 34.1%; in assay [4], 3.3%; in assay [5], -1.8%; in assay [6], 40.1%.
Take `CC(C)C1CN1CC(O)Cn1ccnc1[N+](=O)[O-]` (stereo not drawn): the growth inhibition in assay [1] was -15.2%; in assay [2], -17.8%; in assay [3] it was -19.1%; in assay [4], 0%; in assay [5] it was 7.35%; in assay [6] it was -19.2%.
Regarding `COC1OC2COc3ccccc3OC2C(N=C(N)N[N+](=O)[O-])C1OS` (stereo not drawn), the growth inhibition in assay [1] was -0.8%; in assay [2], -7.55%; in assay [3] it was 2.15%; in assay [4], -24.7%; in assay [5] it was -3.15%; in assay [6] it was 11.3%.
As to `O=C(C(Cl)Cl)N1CCCCC1`, the growth inhibition is -5.2% in assay [1]; -0.3% in assay [2]; -5.5% in assay [3]; 4.65% in assay [4]; 0% in assay [5]; 39.9% in assay [6].
Consider `O=[N+]([O-])C(CO)C(CO)[N+](=O)[O-]` (stereo not drawn), for which the growth inhibition in assay [1] is -5.95%; in assay [2], -12.4%; in assay [3], -1%; in assay [4] it was -20.8%; in assay [5], -13%; in assay [6], -17.6%.
For `O=S(=O)(O)c1ccc(CBr)cc1`, the growth inhibition was -27.6% in assay [1]; -27.6% in assay [2]; 0.6% in assay [3]; -36.4% in assay [4]; -3.5% in assay [5]; -6.85% in assay [6].
As for `CCC(C)CC(C)N` (stereo not drawn), the growth inhibition in assay [1] is 0.6%; in assay [2] it was 2.7%; in assay [3], 14.5%; in assay [4], 2.65%; in assay [5], -2.45%; in assay [6] it was 9.15%.
For the compound `CP(O)(=S)C1CCCCC1` (stereo not drawn) (tested in a mixture with another compound), the growth inhibition is 26.8% in assay [1]; 1.1% in assay [2]; -4.85% in assay [3]; 5.3% in assay [4]; 18.7% in assay [5]; 13.8% in assay [6].
As to `CCCCCCCCCC[C@@H](O)[C@@H]1CC[C@@H]([C@@H]2CC[C@@H]([C@@H](O)CCCCCCCCCC[C@H](O)CC3=CC(C)OC3=O)O2)O1` (stereo partly drawn), the growth inhibition in assay [1] was -3.45%; in assay [2] it was -0.4%; in assay [3], 18.8%; in assay [4], 31%; in assay [5], -11.7%; in assay [6] it was -21.9%.
For `Cn1c(=O)n(C)c(=O)n(C)c1=O`, the growth inhibition in assay [1] is 3.8%; in assay [2], 6.65%; in assay [3], -5.2%; in assay [4], -1.55%; in assay [5], 14.6%; in assay [6] it was -12.6%.
Take `CCC[CH2][Sn]1([CH2]CCC)[O]C(=O)CN=C(C)c2ccccc2[O]1`: the growth inhibition is 0.1% in assay [1]; 9.85% in assay [2]; 4% in assay [3]; 45.5% in assay [4]; 9.8% in assay [5]; 3.45% in assay [6].
For `CCOC(=O)c1cc(N(CCCl)CCCl)ccc1OC(=O)CC`, the growth inhibition in assay [1] was 3.95%; in assay [2], -6.9%; in assay [3], 19.7%; in assay [4] it was -32.2%; in assay [5], 5.85%; in assay [6], 30.1%.
For the compound `CC(Cc1ccc(O)cc1)NCC(O)c1ccc(O)c(O)c1` (stereo not drawn), the growth inhibition in assay [1] is 10.6%; in assay [2], 15.3%; in assay [3] it was 3.4%; in assay [4], 0.55%; in assay [5] it was -7.45%; in assay [6], 22.9%.
On to `[C-]#[O+].[C-]#[O+].[C-]#[O+].[C-]#[O+].[W].c1ccc([PH+](CC[PH+](c2ccccc2)c2ccccc2)c2ccccc2)cc1`, for which the growth inhibition was -2.9% in assay [1]; 5.2% in assay [2]; -10.4% in assay [3]; -8% in assay [4]; -7.5% in assay [5]; 8.95% in assay [6].
In the case of `CCCCCCCCOC(=O)c1ccccc1C(=O)OCCCCCCCC`, the growth inhibition in assay [1] was -0.95%; in assay [2], -3.35%; in assay [3], 18.6%; in assay [4], 9.25%; in assay [5], -3.95%; in assay [6] it was -5.5%.
`CC1(C)N=C(N)N=C(N)N1c1ccc(CCc2ccc(S(=O)(=O)F)cc2)cc1`: the growth inhibition in assay [1] was 9.15%; in assay [2], 7%; in assay [3], -7.3%; in assay [4] it was -6.2%; in assay [5], -8.7%; in assay [6] it was 7.65%.
`[CH3][Sb]1([Cl])[CH2]CC[CH2]1`: the growth inhibition in assay [1] was 0.2%; in assay [2], 26.1%; in assay [3] it was -5.6%; in assay [4] it was -3.1%; in assay [5], 32.5%; in assay [6] it was 27%.
As to `Cc1ccc(S(=O)(=O)F)cc1`, the growth inhibition in assay [1] is 10.4%; in assay [2], -8.7%; in assay [3], 2.1%; in assay [4] it was -14.7%; in assay [5], -1.3%; in assay [6], 9.5%.
In the case of `NNC(=O)Nc1nn[nH]n1`, the growth inhibition in assay [1] is 1.75% and -6.75%; in assay [2] it was 8.2% and 8.5%; in assay [3], 10.2% and -6.75%; in assay [4], -19.4% and 6%; in assay [5], -15% and 12.6%; in assay [6], 7.95% and -3.6%.
As for `CCN1C2CCC1CC(=O)C2`, the growth inhibition in assay [1] was 0.95%; in assay [2], 5.9%; in assay [3], -5.7%; in assay [4], -11.9%; in assay [5], -14.2%; in assay [6], 7.85%.
Consider `O=c1oc2cc(O)ccc2c(O)c1C(c1ccccn1)c1c(O)c2ccc(O)cc2oc1=O`, for which the growth inhibition in assay [1] is 12.6%; in assay [2], 9.15%; in assay [3] it was -13.7%; in assay [4], -1.85%; in assay [5] it was -17.4%; in assay [6] it was -52%.
In the case of `CCOC(=O)C(C)(C)C(OP(=S)(OCC)OCC)=C(C)C`, the growth inhibition in assay [1] was 4.6%; in assay [2], 12.4%; in assay [3] it was 12.7%; in assay [4], 23.8%; in assay [5] it was 18%; in assay [6], 7.15%.
For `C[C@]12CCNC(=O)C=C1CC[C@@H]1C2CC[C@@]2(C)C1CC[C@@H]2OC(=O)COc1ccc(N(CCCl)CCCl)cc1` (stereo partly drawn), the growth inhibition in assay [1] was 24.4%; in assay [2] it was 25.1%; in assay [3] it was 21.6%; in assay [4], 60%; in assay [5], 35.8%; in assay [6], -26.1%.
